Results reported in PubChem BioAssay.
Where “and” joins values, the source holds several entries; their conditions need not be identical. Equal values may be shown once. Inconclusive results are not listed. Calls of active or inactive are those of the source.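 Rule for the calls, unless noted: active = normalized viability below 100% at a tested concentration; inactive = the rest.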

How the values were obtained:
[1] = viability loss in pontine glioma line – cell-based, SU-DIPG-XVII, MIPE5.0, CellTiter-Glo, qHTS, dose response (AID 1347060; cut-off not given, nearly all actives have AC50 up to about 26 µM;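 note: cells exposed to compound for 48 hours before viability readout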); conditions: CellTiter-Glo ATP luminescence
[2] = viability loss in pontine glioma line – cell-based, SU-DIPG-XIII, MIPE5.0, CellTiter-Glo, qHTS, dose response (AID 1347064; cut-off not given, nearly all actives have AC50 up to about 23 µM;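 note: cells exposed to compound for 48 hours before the viability read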); conditions: CellTiter-Glo ATP luminescence
[3] = viability loss in pontine glioma line – cell-based, SU-DIPG-XXV, MIPE5.0, CellTiter-Glo, qHTS, dose response (AID 1347065; cut-off not given, nearly all actives have AC50 up to about 26 µM;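 note: cells exposed to compound for 48 hours before ATP readout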); conditions: CellTiter-Glo ATP luminescence
[4] = JHH-DIPG-1 glioma cell viability, MIPE5.0 library, CellTiter-Glo luminescence, qHTS (AID 1347067; cut-off not given, nearly all actives have AC50 up to about 26 µM;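 note: cells exposed to compound for 48 hours before readout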); conditions: JHH-DIPG-1 glioma viability, CellTiter-Glo ATP luminescence
[5] = growth inhibition of DIPG cells – cell-based, MIPE5.0 library, qHTS (AID 1347068; cut-off not given, nearly all actives have IC50 up to about 30 µM;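 note: cells exposed to compound for 48 hours before viability readout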); conditions: SU-DIPG-XXV viability
[6] = viability loss with induced miR-34 in A549 – imaging, A549 dox-inducible miR-34, nuclei and caspase counts, primary screen (AID 1347080;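 active = compounds whose cell count with miR-34 switched on is under 0.7 times the count with it off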); conditions: A549 miR-34 inducible, Hoechst nuclei count, 48 h
[7] = MELAS cybrid and Rieske KO viability enhancers – cell-based, MELAS cybrids, Rieske KO mouse fibroblasts, CellTiter-Glo, primary screen (AID 1508586;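 active = mean z-score across replicates of 1.96 or higher in either the MELAS or the Rieske mutant cell line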;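 note: z relative to plate mean and SD of compound and empty wells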); conditions: low glucose
[8] = drug combination growth inhibition, ovarian cancer – cell-based, oncology-focused library, rucaparib conditional, profiling panel (AID 1508598); conditions: patient-derived ovarian cancer cells, CellTiter-Glo viability, 144 h, stronger effect = lower value
[9] = stronger effect = lower value, cell number ratio, induced over uninduced
[10] = measured here: relative caspase fold change +Dox/-Dox
[11] = measured here: total cells with miR-34 induction, stronger effect = lower value
[12] = measured here: total cells without miR-34 induction
[13] = MELAS cybrid survival, CellTiter-Glo 48 h, stronger effect = higher value
[14] = Rieske KO mouse fibroblast survival, CellTiter-Glo 72 h
[15] = at 0.000305 µM, OCI-C5x cells, with rucaparib 10 µM, 100% = cells with rucaparib alone
[16] = at 0.000305 µM, OCI-C5x cells, without rucaparib
[17] = at 0.000305 µM, OCI-P5x cells, with rucaparib 20 µM, 100% = cells with rucaparib alone
[18] = at 0.000305 µM, OCI-P5x cells, without rucaparib
[19] = at 0.00122 µM, OCI-C5x cells, with rucaparib 10 µM, 100% = cells with rucaparib alone
[20] = at 0.00122 µM, OCI-C5x cells, without rucaparib
[21] = at 0.00122 µM, OCI-P5x cells, with rucaparib 20 µM, 100% = cells with rucaparib alone
[22] = at 0.00122 µM, OCI-P5x cells, without rucaparib
[23] = at 0.00488 µM, OCI-C5x cells, with rucaparib 10 µM, 100% = cells with rucaparib alone
[24] = at 0.00488 µM, OCI-C5x cells, without rucaparib
[25] = at 0.00488 µM, OCI-P5x cells, with rucaparib 20 µM, 100% = cells with rucaparib alone
[26] = at 0.00488 µM, OCI-P5x cells, without rucaparib
[27] = at 0.0195 µM, OCI-C5x cells, with rucaparib 10 µM, 100% = cells with rucaparib alone
[28] = at 0.0195 µM, OCI-C5x cells, without rucaparib
[29] = at 0.0195 µM, OCI-P5x cells, with rucaparib 20 µM, 100% = cells with rucaparib alone
[30] = at 0.0195 µM, OCI-P5x cells, without rucaparib
[31] = at 0.0781 µM, OCI-C5x cells, with rucaparib 10 µM, 100% = cells with rucaparib alone
[32] = at 0.0781 µM, OCI-C5x cells, without rucaparib
[33] = at 0.0781 µM, OCI-P5x cells, with rucaparib 20 µM, 100% = cells with rucaparib alone
[34] = at 0.0781 µM, OCI-P5x cells, without rucaparib
[35] = at 0.313 µM, OCI-C5x cells, with rucaparib 10 µM, 100% = cells with rucaparib alone
[36] = at 0.313 µM, OCI-C5x cells, without rucaparib
[37] = at 0.313 µM, OCI-P5x cells, with rucaparib 20 µM, 100% = cells with rucaparib alone
[38] = at 0.313 µM, OCI-P5x cells, without rucaparib
[39] = at 1.25 µM, OCI-C5x cells, with rucaparib 10 µM, 100% = cells with rucaparib alone
[40] = at 1.25 µM, OCI-C5x cells, without rucaparib
[41] = at 1.25 µM, OCI-P5x cells, with rucaparib 20 µM, 100% = cells with rucaparib alone
[42] = at 1.25 µM, OCI-P5x cells, without rucaparib
[43] = at 5 µM, OCI-C5x cells, with rucaparib 10 µM, 100% = cells with rucaparib alone
[44] = at 5 µM, OCI-C5x cells, without rucaparib
[45] = at 5 µM, OCI-P5x cells, with rucaparib 20 µM, 100% = cells with rucaparib alone
[46] = at 5 µM, OCI-P5x cells, without rucaparib

Fc1cccc(-n2cnc3c(NCc4nc5c(F)c(F)ccc5[nH]4)nc(N4CCOCC4)nc32)c1
active: AC50 [1] 0.166 µM | AC50 [2] 0.295 µM | AC50 [3] 0.332 µM | AC50 [4] 0.209 µM | IC50 [5] 0.525 µM

CCCC1(CCC)CCC2(CCN(CCCN(CC)CC)C2)CC1
active: AC50 [1] 7.42 µM | AC50 [2] 4.17 µM | AC50 [3] 6.61 µM | AC50 [4] 3.72 µM | IC50 [5] 10.5 µM

c1ccc(Cn2c(-c3ccc(OCC(C4CCNCC4)n4c(-c5ccccc5)nc5ccccc54)cc3)nc3ccccc32)cc1 (stereo not given)
-1.33: z-score [7, 14]
inactive: fold change [6, 9] 1.11 | z-score [7, 13] -0.583
5600: cell count [6, 11]
5040: cell count [6, 12]
active: AC50 [1] 18.6 µM | AC50 [2] 20.9 µM | AC50 [3] 13.2 µM | AC50 [4] 16.6 µM | IC50 [5] 23.5 µM
0.359: fold change [6, 10]

COc1cc(Nc2ncc(F)c(Nc3ccc4c(n3)NC(=O)C(C)(C)O4)n2)cc(OC)c1OC
inactive: fold change [6, 9] 1.02 and 1.15 | z-score [7, 13] -0.458 and -0.514 | viability [8, 15] 109% | viability [8, 16] 101% | viability [8, 19] 111% | viability [8, 20] 109% | viability [8, 23] 111% | viability [8, 24] 111% | viability [8, 27] 118% | viability [8, 28] 112% | viability [8, 31] 107% | viability [8, 32] 114% | viability [8, 35] 112% | viability [8, 36] 126% | viability [8, 39] 116% | viability [8, 40] 127% | viability [8, 43] 122% | viability [8, 44] 151%
0.841 and 0.707: fold change [6, 10]
1550 and 1090: cell count [6, 11]
0.0101 and 0.0182: z-score [7, 14]
active: AC50 [1] 1.18 µM | AC50 [2] 1.86 µM | AC50 [3] 1.32 µM | AC50 [4] 5.9 µM | viability [8, 17] 83% | viability [8, 18] 96.3% | viability [8, 21] 82.7% | viability [8, 22] 86.9% | viability [8, 25] 78.5% | viability [8, 26] 95.2% | viability [8, 29] 70.2% | viability [8, 30] 74.2% | viability [8, 33] 59.3% | viability [8, 34] 55% | viability [8, 37] 46.3% | viability [8, 38] 50% | viability [8, 41] 81.5% | viability [8, 42] 99.3% | viability [8, 45] 79% | viability [8, 46] 96.9%
1520 and 950: cell count [6, 12]

C#CC[C@H](c1nc2cc(Cl)ccc2c(=O)n1Nc1ccccc1)N(CCCN)C(=O)c1cccc(Cl)c1F
inactive: viability [8, 15] 125% | viability [8, 16] 105% | viability [8, 17] 109% | viability [8, 19] 130% | viability [8, 20] 102% | viability [8, 21] 109% | viability [8, 23] 115% | viability [8, 24] 109% | viability [8, 25] 107% | viability [8, 27] 125% | viability [8, 28] 112%
active: AC50 [1] 0.417 µM | AC50 [2] 4.68 µM | AC50 [3] 0.372 µM | AC50 [4] 0.742 µM | IC50 [5] 0.417 µM | viability [8, 18] 94.3% | viability [8, 22] 97.9% | viability [8, 26] 92.1% | viability [8, 29] 96.2% | viability [8, 30] 90.6% | viability [8, 31] 67.5% | viability [8, 32] 57.4% | viability [8, 33] 91.9% | viability [8, 34] 49.8% | viability [8, 35] 57% | viability [8, 36] 55% | viability [8, 37] 59.6% | viability [8, 38] 17.5% | viability [8, 39] 56.2% | viability [8, 40] 46.9% | viability [8, 41] 54.9% | viability [8, 42] 15.7% | viability [8, 43] 1.31% | viability [8, 44] 3.55% | viability [8, 45] 0.597% | viability [8, 46] 1.54%
